Where a name gives a salt, the structure may show the parent alone.
System: Vero E6 infected with SARS-CoV-2
Test: inhibition of SARS-CoV-2 cytopathic effect; higher = more antiviral protection, active = above 15
Settings: 48 h

Measured: inhibition of SARS-CoV-2 cytopathic effect

COc1cc2c(cc1OC)-c1cc3nc4ccccc4nc3n1C(C)(C)C2
inactive: 1 nM 2.63% | 8.33 nM 1.86% | 100 nM 1.86% | 833.33 nM -2.74% | 10000 nM -7.6%

COc1cccc2c1C(=O)c1c(O)c3c(c(O)c1C2=O)C[C@@](O)(C(=O)CO)C[C@@H]3O[C@H]1C[C@H](N)[C@@H](O)[C@H](C)O1 [Epirubicin Hydrochloride]
inactive: 1 nM 1.23% | 8.33 nM 1.09% | 100 nM 0.605% | 833.33 nM 1.46% | 10000 nM -4.63%

CCc1nc(N)nc(N)c1-c1ccc(Cl)cc1 [pyrimethamine]
inactive: 1 nM 2.57% | 8.33 nM 3.29% | 100 nM 2.35% | 833.33 nM 1.69% | 10000 nM -1.07%

Cc1cccc(Nc2ccncc2S(=O)(=O)NC(=O)NC(C)C)c1 [torasemide]
inactive: 1 nM -0.3% | 8.33 nM -0.37% | 100 nM -0.51% | 833.33 nM -1.03% | 10000 nM -1.02%

CN1CCN(C(c2ccccc2)c2ccccc2)CC1 [cyclizine]
inactive: 1 nM -1.86% | 8.33 nM -1.86% | 100 nM -1.97% | 833.33 nM -0.45% | 10000 nM 0.42%

CN(C)CCCSC(=N)N [dimaprit]
inactive: 1 nM 0.47% | 8.33 nM 0.92% | 100 nM -0.82% | 833.33 nM -1.15% | 10000 nM 2.17%

Cc1ccc(S(=O)(=O)Cc2nc(-c3ccc(C(=O)NCc4cccnc4)cc3)oc2C)cc1
inactive: 1 nM -2.69% | 8.33 nM -2.16% | 100 nM -15.4% | 833.33 nM -19.2% | 10000 nM -16.4%

CCN1CCN(c2cc(-c3ccc(F)cc3)c3c(n2)CCCCCC3)CC1 [blonanserin]
inactive: 1 nM 3.34% | 8.33 nM 2.25% | 100 nM -2.9% | 833.33 nM -0.44% | 10000 nM -3.59%

CCCCCC(=O)O[C@]1(C(C)=O)CC[C@H]2[C@@H]3CCC4=CC(=O)CC[C@]4(C)[C@H]3CC[C@@]21C [17-hydroxyprogesterone-caproate]
inactive: 1 nM -1.12% | 8.33 nM 1.14% | 100 nM 1.12% | 833.33 nM 1.58% | 10000 nM 5.84%

CCOC(=O)[C@H](CCc1ccccc1)N[C@@H](C)C(=O)N1C(=O)N(C)C[C@H]1C(=O)O [imidapril]
inactive: 1 nM -1.07% | 8.33 nM 0.74% | 100 nM 0.36% | 833.33 nM -0.5% | 10000 nM -1.28%

O=S(=O)(O)c1ccc2[nH]c(-c3ccccc3)nc2c1 [phenylbenzimidazole-sulfonic-acid]
inactive: 1 nM -0.84% | 8.33 nM 2.98% | 100 nM 1.91% | 833.33 nM 4.9% | 10000 nM -7.89%

O=c1ccc2ccccc2o1 [coumarin]
inactive: 1 nM -0.97% | 8.33 nM -0.94% | 100 nM -1.66% | 833.33 nM 1.9% | 10000 nM -0.9%

O=C1NS(=O)(=O)c2ccccc21 [saccharin]
inactive: 1 nM 0.13% | 8.33 nM -1.09% | 100 nM 0.17% | 833.33 nM -0.12% | 10000 nM -2.82%

CCCCCCCCCCCCCCCC(=O)OC[C@@H](NC(=O)C(Cl)Cl)[C@H](O)c1ccc([N+](=O)[O-])cc1 [chloramphenicol-palmitate]
inactive: 1 nM 0.12% | 8.33 nM 0.68% | 100 nM -1.3% | 833.33 nM -1.25% | 10000 nM 0.57%

CC(C)(C)c1ccc(S(=O)(=O)Nc2ccc(Cl)cc2C(=O)c2cc[n+]([O-])cc2)cc1 [vercirnon]
inactive: 1 nM 1.28% | 8.33 nM 1.21% | 100 nM 2.63% | 833.33 nM 4.3% | 10000 nM 1.46%

O=C(O)[C@H](CC(=O)N1C[C@H]2CCCC[C@H]2C1)Cc1ccccc1 [mitiglinide]
inactive: 1 nM -0.3% | 8.33 nM -1.42% | 100 nM -1.04% | 833.33 nM -1.17% | 10000 nM 1.67%

CC1=C(C(=O)O)N2C(=O)[C@@H](NC(=O)[C@H](N)c3ccccc3)[C@H]2SC1 [cephalexin]
inactive: 1 nM 2.47% | 8.33 nM 0.37% | 100 nM 0.73% | 833.33 nM -1.01% | 10000 nM -3.66%

Cc1cc2c(C(N)=O)cccc2n1-c1nc2c(c(NCc3ccccc3)n1)COCC2
inactive: 1 nM 1.91% | 8.33 nM -0.78% | 100 nM -2.17% | 833.33 nM 11.2% | 10000 nM -31.7%

Cc1ccc(-c2ncn(-c3ccc(Nc4nccc(-c5cccc(N6CCOCC6)c5)n4)cc3)n2)cn1
inactive: 1 nM -4.9% | 8.33 nM -4.6% | 100 nM -3.08% | 833.33 nM -5.23% | 10000 nM -2.89%

CN1CCC(NC(=O)c2cc(-c3c(O)cc(O)cc3Oc3ccc([N+](=O)[O-])cc3)on2)CC1
inactive: 1 nM 0.32% | 8.33 nM 0.21% | 100 nM 3.95% | 833.33 nM -1.5% | 10000 nM -5.98%

O=C(Nc1c[nH]nc1-c1nc2ccc(CN3CCOCC3)cc2[nH]1)NC1CC1
inactive: 1 nM 0.02% | 8.33 nM -0.1% | 100 nM 0.35% | 833.33 nM 0.87% | 10000 nM -5.1%

c1ccc2c(CC3=NCCN3)cccc2c1 [naphazoline]
inactive: 1 nM 1.08% | 8.33 nM 0.66% | 100 nM 0.05% | 833.33 nM 2.24% | 10000 nM 0.73%

CC(=O)NS(=O)(=O)c1ccc(NC(=O)c2ccccc2C(=O)O)cc1 [phthalylsulfacetamide]
inactive: 1 nM -0.71% | 8.33 nM -1.43% | 100 nM -0.27% | 833.33 nM 0.53% | 10000 nM -0.38%

FC(F)(F)c1cccc(-c2noc(-c3cc(-c4ccccc4)c(C(F)(F)F)s3)n2)c1
inactive: 1 nM 1.19% | 8.33 nM 0.95% | 100 nM -0.54% | 833.33 nM 1.01% | 10000 nM 1.68%

O=c1[nH]c2ccccc2n1C1CCN(CCCC(c2ccc(F)cc2)c2ccc(F)cc2)CC1 [pimozide]
inactive: 1 nM 0.44% | 8.33 nM 1.6% | 100 nM 0.1% | 833.33 nM -0.58% | 10000 nM -5.7%

COc1ccc(Cc2nccc3cc(OC)c(OC)cc23)cc1OC [papaverine]
inactive: 1 nM -0.41% | 8.33 nM 0.26% | 100 nM -3.04% | 833.33 nM -2.94% | 10000 nM -1.53%

c1ccc(CC2=NCCN2)cc1 [tolazoline]
inactive: 1 nM -0.5% | 8.33 nM 0.92% | 100 nM 1.33% | 833.33 nM 2.41% | 10000 nM -0.69%

CC(C)(C)C(=O)NCCCC(=O)O [pivagabine]
inactive: 1 nM 0.01% | 8.33 nM -1.15% | 100 nM -1.01% | 833.33 nM 0.86% | 10000 nM -0.03%

N[C@@H]1CCN(c2cccnc2)C1
inactive: 1 nM 0.23% | 8.33 nM 0.19% | 100 nM 1.46% | 833.33 nM 2.41% | 10000 nM 3.85%

CO[C@H]1CC=C2CCN3CCC4=C(CC(=O)OC4)[C@]23C1
inactive: 1 nM 1.56% | 8.33 nM -0.91% | 100 nM 1.32% | 833.33 nM 0.73% | 10000 nM 1.37%

O=C(O)COCCN1CCN(C(c2ccccc2)c2ccc(Cl)cc2)CC1 (stereo not given) [cetirizine]
inactive: 1 nM -1.03% | 8.33 nM 1.14% | 100 nM -0.08% | 833.33 nM 0.99% | 10000 nM -2.71%

COc1ccc(S(=O)(=O)N(C(C)=O)c2ccccc2/C=C/c2cc[n+]([O-])cc2)cc1
inactive: 1 nM 2.08% | 8.33 nM 0.26% | 100 nM -2.17% | 833.33 nM -2.71% | 10000 nM -2.49%

Cc1cccc(C(=O)O)c1O [hydroxytoluic-acid]
inactive: 1 nM -9.06% | 8.33 nM -7.41% | 100 nM -5.24% | 833.33 nM -2.47% | 10000 nM -10.5%

Oc1cc2c(cc1O)[C@H](Cc1cccc3ccccc13)NCC2
inactive: 1 nM 1.2% | 8.33 nM -0.02% | 100 nM -0.84% | 833.33 nM -0.78% | 10000 nM -2.59%

O=C(O)c1cn(-c2ccc(F)cc2)c2cc(N3CCNCC3)c(F)cc2c1=O [sarafloxacin]
inactive: 1 nM -2.73% | 8.33 nM -5.26% | 100 nM -3.5% | 833.33 nM -5.86% | 10000 nM -4.93%

O[C@H]1[C@H](O)[C@@H](O)[C@H](O)[C@@H](O)[C@H]1O [inositol]
inactive: 1 nM -0.68% | 8.33 nM 0.73% | 100 nM -1.55% | 833.33 nM 1.69% | 10000 nM 2.84%

CN(C)NC(=O)CCC(=O)O [daminozide]
inactive: 1 nM -0.2% | 8.33 nM 2.15% | 100 nM 0.35% | 833.33 nM 0.11% | 10000 nM 1.18%

CCCCCCCCCCCCCCCC[N+](C)(C)C [cetrimonium]
inactive: 1 nM 1.02% | 8.33 nM -0.39% | 100 nM 0.2% | 833.33 nM -3.96% | 10000 nM -18.4%

CC(C)C[C@H](NC(=O)[C@@H](COC(C)(C)C)NC(=O)[C@H](Cc1ccc(O)cc1)NC(=O)[C@H](CO)NC(=O)[C@H](Cc1c[nH]c2ccccc12)NC(=O)[C@H](Cc1cnc[nH]1)NC(=O)[C@@H]1CCC(=O)N1)C(=O)N[C@@H](CCCNC(=N)N)C(=O)N1CCC[C@H]1C(=O)NNC(N)=O [goserelin-acetate]
inactive: 1 nM 1.97% | 8.33 nM 1.03% | 100 nM 2.63% | 833.33 nM -0.57% | 10000 nM 5.2%
